This experiment has as its system Leishmania donovani. The experiment in a line: Leishmania intramacrophage assay. In kind it is functional, organism-based. Details: scale not given: in the data most compounds retested in dose-response had high values.

Screen size: about 69,000 compounds; about 1,000 (1.4%) showed an effect of 50% or more. This is one part of a sample in which strong results are shown more often than they occur.

For `COc1ccc(CN2Cc3cn(C)nc3C(COCC3CC3)C2)cc1` (stereo not given), the “Percent Effect” value (30.3 µM, […]) is recorded as 16.82%.
With `Cn1cc(CN2Cc3cn(C)nc3C(COCC3CC3)C2)cn1` (stereo not given), under “30.3 µM, […]”, the “Percent Effect” value turned out to be 53.65%.
The same measure, in the same setting: to `Cn1cc2c(n1)C(COCC1CC1)CN(Cc1ccsc1)C2` (stereo not given) belongs -18.37%.
Regarding `CCN(CC1CCOC1)C(=O)Nc1ccc(N2CCCC2)nc1` (stereo not given), for the setting “30 µM, 30.03 µM”, the “Percent Effect” value was 21.14%.
In the case of `COCCN(Cc1cnn(C)c1)C(=O)C1CCCN(C2CCOCC2)C1` (stereo not given), under “30.3 µM, […]”, the “Percent Effect” value is 2.022%.
In the case of `CC(C)c1nnc2n1CCN(C(=O)CN1Cc3ccccc3C1=O)C2`, the “Percent Effect” value (30 µM, 30.03 µM) is -6.489%.
With `CC(CC(=O)Nc1ccc(C(=O)N(C)C)c(Cl)c1)n1cccc1` (stereo not given), the “Percent Effect” value (30.3 µM, […]) is on record as 51.53%.
On the same count and under the same terms, to `CC(C)CNC(=O)c1ccc(NC(=O)NC(C)C)cc1Cl` belongs -0.4257%; to `COc1cccc(NC(=O)CNc2ccc(C(=O)N(C)C)c(Cl)c2)c1`, 28.32%.
Still for that read-out and setting: under `CCCN1CCCCC1C(=O)Nc1ccc(-c2nnc[nH]2)cc1` (stereo not given) stands 6.317%; under `CC(C)N(CC(=O)Nc1ccc(Br)cc1Cl)Cc1cccnc1`, 0.9398%; under `Cc1ccnc(CNC(=O)C2CC(=O)N(CCN(C)C)C2)c1` (stereo not given), 7.855%.
On the same count and under the same terms, to `CN(C)c1nccc(C2CCCCN2Cc2cnn3cccnc23)n1` (stereo not given) belongs 15.49%; to `CNc1nccc(C2CCCCN2Cc2cnn3cccnc23)n1` (stereo not given), 53.78%; to `c1cnc2c(CN3CCCCC3c3ccncn3)cnn2c1` (stereo not given), 9.705%.
`Cc1csc2c(=O)n(CCN3CCC(c4ccccc4)CC3)cnc12`: the “Percent Effect” value (30.3 µM, […]) was -32.46%.
`Cc1nccn1CCCN1CCCC(c2nccn2C)C1` (stereo not given): for the setting “30.3 µM, […]”, the “Percent Effect” value amounted to 28.64%.
For the compound `Cc1nccn1CCCN1CCCC(c2nccn2CC2CCC2)C1` (stereo not given), under “30.3 µM, […]”, the “Percent Effect” value is listed as 28.26%.
Same read-out and setting: to `Cc1nccn1CCCN1CCCC(c2ccccc2)C1` (stereo not given) belongs 72.11%; to `Cc1cnn(CCNCc2c(C)nn(-c3ccccc3)c2C)c1`, -2.378%.
With `CC(C)c1nc(C(=O)N2C[C@H](C(C)C)[C@@H](N)C2)cs1`, the “Percent Effect” value (30.3 µM, […]) was found to be 39.61%.
As for `COCCn1nc(C(=O)N2CCN(C)CC2C)ccc1=O` (stereo not given), the “Percent Effect” value (30.3 µM, […]) amounted to 4.243%.
Regarding `Cc1nnsc1C(=O)NCC1CCN(c2ccccn2)CC1`, the “Percent Effect” value (30.3 µM, […]) was determined as 51.71%.
With `CCCc1nnsc1C(=O)NCC1CCN(c2ccccn2)CC1`, the “Percent Effect” value (30 µM, 30.03 µM) was 33.4%.
Regarding `CCCc1nnsc1C(=O)NCC1CCN(c2ncccn2)CC1`, the “Percent Effect” value (30.3 µM, […]) was determined as 10.89%.
For `COCC(C)NC(=O)c1cc(C)n(-c2cccc(OC)c2)c1C` (stereo not given), where the note is “30 µM”, the “Percent Effect” value turned out to be 9.783%.
In the case of `CCNc1cc2c(nn1)CCN(C(=O)c1ccsc1)C2`, the “Percent Effect” value (30 µM) was 18.6%.
For the compound `COc1ncccc1CNC(=O)C1=NN(c2ccccc2)C(=O)CN1`, the “Percent Effect” value (30.3 µM, […]) was -11.09%.
In the case of `COc1ccc(C)cc1CNC(=O)C1=NN(c2ccccc2)C(=O)CN1`, the “Percent Effect” value (30.3 µM, […]) was 34.24%.
Consider `N#Cc1ccc(CNC(=O)C2=NN(c3ccccc3)C(=O)CN2)cc1`, for which the “Percent Effect” value (30.3 µM, […]) is recorded as 17.15%.
Regarding `COCc1ccc(CNC(=O)C2=NN(c3ccccc3)C(=O)CN2)cc1`, for the setting “30 µM, 30.03 µM”, the “Percent Effect” value worked out at 41.01%.
Still for that read-out and setting: to `COc1ccccc1CNC(=O)C1=NN(c2ccc(C)cc2)C(=O)CN1` belongs 61.91%.
For `COc1ccc(CNC(=O)C2=NN(c3ccc(C)cc3)C(=O)CN2)cc1`, for the setting “30.3 µM, […]”, the “Percent Effect” value is 51.58%.
As for `COc1ccc2c(c1)OCC(Cc1ccc(C)nc1N)C2` (stereo not given), the “Percent Effect” value (30.3 µM, […]) is listed as -0.8362%.
The same measure, in the same setting: to `O=C1CC2(CCN(Cc3ccc4cccc(O)c4n3)CC2)CN1` belongs 0.5464%; to `CC(C)N(C)C(=O)C1CSCN1S(=O)(=O)c1cc(Cl)ccc1Cl` (stereo not given), 6.679%; to `CCCC(=O)Nc1ccc(CC(=O)N(C)CCc2cn[nH]c2)cc1`, 12.21%.
Still for that read-out and setting: under `Cc1nccn1CCN(C)c1nc(-c2ccc(Cl)cc2)nc2c1CNC2` stands 51.4%; under `COc1ncccc1C(=O)N1CC[C@]2(C[C@@H](Oc3cccnc3)CO2)C1.O=C(O)C(F)(F)F.O=C(O)C(F)(F)F`, 31.08%.
Regarding `CCc1nncn1CCNC(=O)Nc1ccc(OC)c(C)c1`, the “Percent Effect” value (30.3 µM, […]) amounted to 5.132%.
Still for that read-out and setting: under `Cc1sc2c(C3CCCNC3)nc(Nc3cccc(F)c3)n2c1C.Cl` (stereo not given) stands 8.436%; under `COCCCNC(=O)c1c(-n2cnnn2)sc2c1CCC2`, 9.721%.
For the compound `Cc1ccccc1OCn1ccc(C(=O)NCCN2CCOCC2)n1`, the “Percent Effect” value (30.3 µM, […]) was -13.65%.
For the compound `N#Cc1c(Cl)nsc1NCC1(c2ccccc2)CCC1`, where the note is “30.3 µM, […]”, the “Percent Effect” value is on record as 91.2%.
Still for that read-out and setting: under `CSCCC(O)C(=O)N1CCC(OCc2cccnc2)CC1` (stereo not given) stands -15.88%; under `Cc1noc(C)c1CNCc1nn(-c2ccccc2)c2c1CCC2`, -2.831%; under `OC(CNc1ncnc2c1CCNCC2)C(F)(F)F` (stereo not given), 26.97%.
As to `c1ccc(CN2CCC(CCNc3ncnc4c3CCNCC4)C2)cc1` (stereo not given), the “Percent Effect” value (30.3 µM, […]) is reported as -39.7%.
On the same count and under the same terms, to `CCS(=O)(=O)CCNC1CCN(c2nc3ccc(Cl)cc3s2)CC1` belongs 66.16%.
As for `O=C(CCS(=O)(=O)c1ccccc1)NC1CCOC2(CCOCC2)C1` (stereo not given), the “Percent Effect” value (30.3 µM, […]) was found to be -6.021%.
Same read-out and setting: under `Cc1ncc(CN(C)C2CCCN(CCc3ccccc3)C2)n1C` (stereo not given) stands 22.06%; under `Cc1nc(C)n(CCNC2CCN(c3ncnc4c(C)csc34)CC2)n1`, -18.48%.
On the same count and under the same terms, to `O=C(CO)N1CCC(c2ccnc(Nc3cc(C(F)(F)F)ccn3)n2)C1` (stereo not given) belongs 30.85%.
In the case of `Cc1ccccc1OCC1CCCN(c2cc(N)nc(N)n2)C1` (stereo not given), the “Percent Effect” value (30.3 µM, […]) stood at 98.85%.
Regarding `O=C(NCCOc1ccc2c(c1)OCO2)C1CC(=O)N(CC2CC2)C1` (stereo not given), the “Percent Effect” value (30 µM, 30.03 µM) is given as 11.04%.
Take `CS(=O)(=O)CCNC(=O)N1CC2(CCCC2)c2ccccc21`: the “Percent Effect” value (30.3 µM, […]) is on record as 0.5956%.
As to `Cc1cnc(C)c(N2CCCC(CO)(Cc3ccccc3C)C2)n1` (stereo not given), the “Percent Effect” value (30.3 µM, […]) is on record as 58.45%.
As for `CCOc1ccc(NC(=O)c2cnc(N3CCCC3)nc2C)cc1`, where the note is “30 µM, 30.03 µM”, the “Percent Effect” value is listed as 16.9%.
In the case of `Cc1ccc(C(=O)N(CC2CCCO2)c2ccncc2)o1` (stereo not given), the “Percent Effect” value (30.3 µM, […]) is listed as 23.81%.
On the same count and under the same terms, under `CCOCCNc1nc(-c2ccncc2)nc2c1CCNCC2` stands -3.835%; under `COc1ccccc1CNCc1nn(-c2ccccc2)c2c1CCC2`, 72.37%.
Same read-out and setting: under `Cc1csc(NC(=O)c2cnc(C3CCCN3)cn2)n1.Cl` (stereo not given) stands 7.514%; under `Cc1nn(CCC#N)c(C)c1[C@@H]1C=C[C@@H](NCc2cccc(Cl)c2)C1`, -10.48%; under `Cc1cccc2c1N(C)C(=O)C21CC(=O)Nc2c1cnn2C(C)(C)C` (stereo not given), -18.37%.
Turning to `CCOc1ccc(S(=O)(=O)NCc2cccnc2N(C)C)cc1`, for the setting “30 µM, 30.03 µM”, the “Percent Effect” value is on record as 61.25%.
Consider `CCOC(=O)c1ccc(S(=O)(=O)NCc2cccnc2N(C)C)cc1`, for which the “Percent Effect” value (30 µM) is 21.62%.
Regarding `COc1ccc(S(=O)(=O)NCc2cccnc2N(C)C)cc1`, under “30 µM”, the “Percent Effect” value is reported as 27.65%.
Still for that read-out and setting: under `CN(C)c1ncccc1CNS(=O)(=O)c1ccc(F)c(F)c1` stands 32.33%.
`COc1ccc(S(=O)(=O)NCc2cccnc2N(C)C)cc1F`: where the note is “30 µM, 30.03 µM”, the “Percent Effect” value is reported as 58.31%.
Consider `CN(C)c1ncccc1CNS(=O)(=O)c1cc(F)cc(F)c1`, for which the “Percent Effect” value (30 µM) is given as 13.05%.

(Values after ChEMBL document CHEMBL3988442, “University of Dundee, Small-Polar-MMV Screening Library” (2021).)
